The panel holds about 83,000 compounds, 20% with a hit somewhere; the sample as a whole holds those more often.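 Compound tested at a single concentration for 48 hours in 96-well plates; a percent growth value below 10 was scored as active.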 The source made the active and inactive calls.
What was measured:
Test in all cases: NCI-60 one-dose screen, 48 h (100 = growth as untreated, 0 = no growth, -100 = all killed)
Conditions in all cases: 10 µM unless noted
NCI-H23 lung = test system: NCI-H23 lung
NCI-H226 lung = test system: NCI-H226 lung
NCI-H322M lung = test system: NCI-H322M lung
HOP-62 NSCLC = test system: HOP-62 NSCLC
NCI-H460 lung = test system: NCI-H460 lung
HOP-92 NSCLC = test system: HOP-92 NSCLC
NCI-H522 lung = test system: NCI-H522 lung
A549/ATCC NSCLC = test system: A549/ATCC NSCLC
786-0 renal = test system: 786-0 renal
COLO 205 colon = test system: COLO 205 colon
DU-145 prostate = test system: DU-145 prostate
K-562 leukemia = test system: K-562 leukemia
MALME-3M melanoma = test system: MALME-3M melanoma
MDA-MB-231 breast = test system: MDA-MB-231 breast
RXF 393 renal = test system: RXF 393 renal
SF-268 CNS = test system: SF-268 CNS
SF-295 CNS = test system: SF-295 CNS
SF-539 CNS = test system: SF-539 CNS
UACC-257 melanoma = test system: UACC-257 melanoma
M14 melanoma = test system: M14 melanoma

Measured: growth

O=S(=O)(NCCNc1cc(-c2c(-c3cccc(O)c3)nc3sccn23)ccn1)c1ccc(C(F)(F)F)cc1
inactive: NCI-H23 lung 51.9% | NCI-H226 lung 38.1% | NCI-H322M lung 61.5% | HOP-62 NSCLC 71.8% | NCI-H460 lung 21.1% | HOP-92 NSCLC 61.9% | NCI-H522 lung 38.1% | A549/ATCC NSCLC 28.6% | 786-0 renal 38.6% | COLO 205 colon 42.6% | DU-145 prostate 43.1% | K-562 leukemia 22.8% | MALME-3M melanoma 57.8% | MDA-MB-231 breast 53.2% | RXF 393 renal 42.1% | SF-268 CNS 34.9% | SF-295 CNS 31.2% | SF-539 CNS 62.3% | UACC-257 melanoma 51.8% | M14 melanoma 36.9%

CCCc1cc(NC)nc(S(=O)(=O)CC)n1
inactive: NCI-H23 lung 102% | NCI-H226 lung 108% | NCI-H322M lung 106% | HOP-62 NSCLC 110% | NCI-H460 lung 110% | HOP-92 NSCLC 108% | NCI-H522 lung 95.9% | A549/ATCC NSCLC 105% | 786-0 renal 101% | COLO 205 colon 120% | DU-145 prostate 109% | K-562 leukemia 97.7% | MALME-3M melanoma 110% | MDA-MB-231 breast 109% | RXF 393 renal 108% | SF-268 CNS 98.4% | SF-295 CNS 99.9% | SF-539 CNS 100% | UACC-257 melanoma 106% | M14 melanoma 99.8%

O=C1CNC(c2ccccc2)C(c2ccccc2)N1 (stereo not given)
inactive: NCI-H23 lung 85.2% | NCI-H226 lung 99.4% | NCI-H322M lung 103% | HOP-62 NSCLC 121% | NCI-H460 lung 103% | HOP-92 NSCLC 86.3% | NCI-H522 lung 88.6% | A549/ATCC NSCLC 93.5% | 786-0 renal 92.4% | COLO 205 colon 115% | DU-145 prostate 102% | K-562 leukemia 120% | MALME-3M melanoma 86.9% | MDA-MB-231 breast 100% | RXF 393 renal 98.3% | SF-268 CNS 110% | SF-295 CNS 109% | SF-539 CNS 100% | UACC-257 melanoma 102% | M14 melanoma 97.4%

Nc1ncnc2c1N=C(c1ccc3c(c1)OCO3)CC(c1ccc([N+](=O)[O-])cc1)N2 (stereo not given)
inactive: NCI-H23 lung 74.7% | NCI-H226 lung 83% | NCI-H322M lung 90.5% | HOP-62 NSCLC 66.9% | NCI-H460 lung 96.2% | HOP-92 NSCLC 41.9% | NCI-H522 lung 95.3% | A549/ATCC NSCLC 58.7% | 786-0 renal 51.8% | COLO 205 colon 97.6% | DU-145 prostate 96.8% | K-562 leukemia 96.5% | MALME-3M melanoma 108% | MDA-MB-231 breast 55.9% | RXF 393 renal 50.4% | SF-268 CNS 86.2% | SF-295 CNS 296% | SF-539 CNS 86.8% | UACC-257 melanoma 77.8% | M14 melanoma 92.2%

O=S(=O)(Nc1ccc(Cl)cc1)c1ccc(-c2cnc(C3CC3)o2)cc1
active: NCI-H460 lung 9.01% | COLO 205 colon 9.01% | K-562 leukemia 9.33% | RXF 393 renal -10.1% | SF-539 CNS -14.6%
inactive: NCI-H23 lung 34.5% | NCI-H226 lung 61.4% | NCI-H322M lung 44% | HOP-62 NSCLC 28.8% | HOP-92 NSCLC 41% | NCI-H522 lung 11.4% | A549/ATCC NSCLC 40.4% | 786-0 renal 41.1% | DU-145 prostate 12.6% | MALME-3M melanoma 46.3% | MDA-MB-231 breast 26.9% | SF-268 CNS 43.5% | SF-295 CNS 33.6% | UACC-257 melanoma 56.1% | M14 melanoma 22%

COC(=O)[C@H]1CCCN1C[C@@H](O)CN1C(=O)/C(=C\c2cc(OC)c(OC)c(OC)c2)c2ccccc21
inactive: NCI-H23 lung 106% | NCI-H226 lung 96.6% | NCI-H322M lung 106% | HOP-62 NSCLC 108% | NCI-H460 lung 94.9% | HOP-92 NSCLC 105% | NCI-H522 lung 97.8% | A549/ATCC NSCLC 90.3% | 786-0 renal 101% | COLO 205 colon 121% | DU-145 prostate 99.6% | K-562 leukemia 81.4% | MALME-3M melanoma 100% | MDA-MB-231 breast 102% | RXF 393 renal 114% | SF-268 CNS 99.8% | SF-295 CNS 105% | SF-539 CNS 111% | UACC-257 melanoma 90.6% | M14 melanoma 97.3%

CCCCNc1ccc(C#N)c(OCCN(CC)CC)c1
inactive: NCI-H23 lung 92.8% | NCI-H226 lung 88% | NCI-H322M lung 100% | HOP-62 NSCLC 101% | NCI-H460 lung 104% | HOP-92 NSCLC 94.4% | NCI-H522 lung 92.8% | A549/ATCC NSCLC 101% | 786-0 renal 112% | COLO 205 colon 100% | DU-145 prostate 113% | K-562 leukemia 86% | MALME-3M melanoma 109% | MDA-MB-231 breast 99.3% | RXF 393 renal 103% | SF-268 CNS 103% | SF-295 CNS 107% | SF-539 CNS 111% | UACC-257 melanoma 114% | M14 melanoma 104%

C=CCn1c(SCC(=O)Nc2ccc(C(=O)/C=C/c3ccc(Cl)cc3)cc2)nnc1-c1cc(-c2ccc(S(N)(=O)=O)cc2)nc2ccccc12
inactive: NCI-H23 lung 99.3% | NCI-H226 lung 89.6% | NCI-H322M lung 99.7% | HOP-62 NSCLC 91.8% | NCI-H460 lung 103% | HOP-92 NSCLC 91.4% | NCI-H522 lung 98.3% | A549/ATCC NSCLC 92.6% | 786-0 renal 83.1% | COLO 205 colon 103% | DU-145 prostate 104% | K-562 leukemia 71.1% | MALME-3M melanoma 93.3% | MDA-MB-231 breast 90% | RXF 393 renal 80.2% | SF-268 CNS 74.8% | SF-295 CNS 97.5% | SF-539 CNS 87% | UACC-257 melanoma 99.8% | M14 melanoma 92.2%

OCCOCCN(Cc1ccccn1)Cc1cc(I)cc(I)c1O
inactive: NCI-H23 lung 90.2% | NCI-H226 lung 83.1% | NCI-H322M lung 82.9% | HOP-62 NSCLC 84.9% | NCI-H460 lung 59.5% | HOP-92 NSCLC 90.2% | NCI-H522 lung 74.4% | A549/ATCC NSCLC 88.5% | 786-0 renal 85.2% | COLO 205 colon 107% | DU-145 prostate 87.8% | K-562 leukemia 107% | MALME-3M melanoma 87.8% | MDA-MB-231 breast 96% | RXF 393 renal 81.1% | SF-268 CNS 81.4% | SF-295 CNS 59.3% | SF-539 CNS 90.8% | UACC-257 melanoma 104% | M14 melanoma 81.1%

Cc1nc2sc(C(=O)Nc3ccccc3)c(N)c2cc1C(=O)c1ccccc1
active: NCI-H460 lung 6.08% | COLO 205 colon -25% | RXF 393 renal -0.48% | SF-295 CNS -9.52%
inactive: NCI-H23 lung 64.4% | NCI-H226 lung 31.3% | NCI-H322M lung 39.4% | HOP-62 NSCLC 34.5% | HOP-92 NSCLC 59.8% | NCI-H522 lung 50.2% | A549/ATCC NSCLC 23.7% | 786-0 renal 44.4% | DU-145 prostate 56.1% | K-562 leukemia 32.4% | MALME-3M melanoma 68.3% | MDA-MB-231 breast 58% | SF-268 CNS 47.8% | SF-539 CNS 33.4% | UACC-257 melanoma 49.8% | M14 melanoma 39.8%

c1ccc(C2=NN[C@H](c3cn(-c4ccccc4)nc3-c3ccccc3)C2)cc1
active: HOP-62 NSCLC -14.5% | 786-0 renal 6.85% | SF-295 CNS -23.8%
inactive: NCI-H23 lung 59.3% | NCI-H226 lung 25.5% | NCI-H322M lung 47.8% | NCI-H460 lung 29% | HOP-92 NSCLC 34.6% | NCI-H522 lung 75.6% | A549/ATCC NSCLC 17.1% | COLO 205 colon 66.5% | DU-145 prostate 56.1% | K-562 leukemia 85.2% | MALME-3M melanoma 53.4% | MDA-MB-231 breast 14% | RXF 393 renal 32.1% | SF-268 CNS 52% | SF-539 CNS 38.5% | UACC-257 melanoma 65.2% | M14 melanoma 45.6%

Brc1ccc(-n2cc(-c3nn[nH]n3)c(-c3cccs3)n2)cc1
inactive: NCI-H23 lung 92.9% | NCI-H226 lung 80.2% | NCI-H322M lung 91.9% | HOP-62 NSCLC 91.3% | NCI-H460 lung 105% | HOP-92 NSCLC 88.2% | NCI-H522 lung 88% | A549/ATCC NSCLC 89.1% | 786-0 renal 96.6% | COLO 205 colon 117% | DU-145 prostate 107% | K-562 leukemia 100% | MALME-3M melanoma 93.7% | MDA-MB-231 breast 88.1% | RXF 393 renal 105% | SF-268 CNS 100% | SF-295 CNS 95.3% | SF-539 CNS 96% | UACC-257 melanoma 96.1% | M14 melanoma 95.9%

COc1cc(-c2cc(-c3cccs3)c(C#N)c(N3CCOCC3)n2)cc(OC)c1OC
inactive: NCI-H23 lung 101% | NCI-H226 lung 111% | NCI-H322M lung 100% | HOP-62 NSCLC 134% | NCI-H460 lung 11.1% | HOP-92 NSCLC 101% | NCI-H522 lung 80.3% | A549/ATCC NSCLC 83.6% | 786-0 renal 37.7% | COLO 205 colon 56.4% | DU-145 prostate 98.7% | K-562 leukemia 10.9% | MALME-3M melanoma 116% | MDA-MB-231 breast 65.4% | RXF 393 renal 40.6% | SF-268 CNS 113% | SF-295 CNS 62% | SF-539 CNS 58.9% | UACC-257 melanoma 20.7% | M14 melanoma 44.6%

Cc1ccc(-c2cc(-c3ccc(Cl)cc3)nc(NC(=O)c3cccnc3)n2)cc1
inactive: NCI-H23 lung 96.5% | NCI-H226 lung 98.6% | NCI-H322M lung 98.5% | HOP-62 NSCLC 114% | NCI-H460 lung 102% | HOP-92 NSCLC 117% | NCI-H522 lung 93.5% | A549/ATCC NSCLC 105% | 786-0 renal 102% | COLO 205 colon 109% | DU-145 prostate 106% | K-562 leukemia 87.6% | MALME-3M melanoma 111% | MDA-MB-231 breast 91.3% | RXF 393 renal 94.1% | SF-268 CNS 97.6% | SF-295 CNS 103% | SF-539 CNS 106% | UACC-257 melanoma 121% | M14 melanoma 109%

Reference: PubChem BioAssay (NCI)
